CIT2 TOR yeast: yeast TOR pathway CIT2-GFP modulation; AID 2029; GFP response vs DMSO, % at 10 µM; S. cerevisiae CIT2-GFP strain, flow cytometry, 3 h; 100 means same as DMSO wells; hit rate 0.065% among 320,000;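 active = GFP response relative to DMSO above a set limit, near the screen mean plus 3 SD, cut at about 150% in these data; inconclusive = Fewer than 70 cells measured for a yeast strain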;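 also: ratio of well median GFP fluorescence to mean of DMSO wells on the plate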
Myeloid diff MLP: myeloid differentiation induction; ER-HoxA9 myeloid progenitors, lysozyme-GFP differentiation, flow cytometry; calls only at 10 µM; hit rate 1% among 360,000; AID 624256;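 active = normalized GFP-positive differentiation at or above the plate's own cutoff, the solvent-only control mean plus 3 SD; inconclusive = no clear call, values can overlap the other calls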;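 also: cells exposed to compound for four days before flow analysis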
LAP4-GFP MLPCN: alters LAP4-GFP fluorescence in TOR pathway yeast screen; S. cerevisiae LAP4-GFP multiplex, flow cytometry GFP, 3 h; median GFP as percent of DMSO wells; GFP response vs DMSO, % at 10 µM; hit rate 0.34% among 320,000;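 active = GFP response vs DMSO above a set limit, about the screen mean plus 3 SD, cut at about 150% in these data; inconclusive = under 70 cell events counted for the yeast strain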
RPL19A-GFP yeast: alters RPL19A-GFP fluorescence in TOR pathway yeast screen. S. cerevisiae RPL19A-GFP strain, flow cytometry, 3 h; active compounds read low. percent response vs DMSO, % at 10 µM. hit rate 0.3% among 330,000. AID 2025;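 active = percent response vs DMSO below 50%; inconclusive = fewer than 70 events counted for the yeast strain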;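 also: median channel GFP fluorescence of the barcoded RPL19A-GFP strain; lower means less RPL19A-GFP as with rapamycin TOR inhibition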
AGP1-GFP MLPCN: alters AGP1-GFP fluorescence in TOR pathway yeast screen | S. cerevisiae AGP1-GFP multiplex flow cytometry, 3 h; GFP as percent of DMSO wells | hit rate 0.02% among 320,000 | GFP response vs DMSO, % at 10 µM;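 active = GFP response relative to DMSO above a set limit, near screen average plus 3 SD, cut at about 150% in these data; inconclusive = fewer than 70 cells counted for the yeast strain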;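 also: median GFP channel fluorescence of the gated AGP1 strain per well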
MEP2 TOR yeast: alters MEP2-GFP fluorescence in TOR pathway yeast screen; S. cerevisiae MEP2-GFP strain, flow cytometry GFP, 3 h; 100% = DMSO control level; GFP response vs DMSO, % at 10 µM; hit rate 0.51% among 330,000; AID 2016;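 active = GFP response versus DMSO above a set limit, roughly screen mean plus 3 SD, cut at about 180% in these data; inconclusive = fewer than 70 cells counted for a yeast strain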;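 also: median GFP fluorescence of the barcode-gated MEP2-GFP cells per well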
Hits are given with their value; . = inactive; ? = inconclusive; / = no result shown; + = active, no number; ! = not active in a repeat; [ ] = another dose, or the depositor's remark. Rows were chosen to be rich in hits. Some 1.8% of all compounds tested hit in one or more screens of this group.

SMILES	CIT2 TOR yeast	Myeloid diff MLP	LAP4-GFP MLPCN	RPL19A-GFP yeast	AGP1-GFP MLPCN	MEP2 TOR yeast
OCC1OC2C(NC(=S)N2c2ccccc2)C(O)C1O (configuration not stated)	/	.	/	/	/	/
CCOc1ccccc1C(C(=O)NC1CCCCC1)N(C(=O)c1csnn1)C1CC1 (configuration not stated)	?	.	.	38[may fluoresce violet]	?	369[may fluoresce violet]
CCc1cccc(CC)c1NC(=O)COC(=O)CC1c2ccccc2CCN1S(=O)(=O)c1ccc(F)cc1 (configuration not stated)	.	.	.	.	.	.
COc1ccccc1N1C(C)=CC(=C(C#N)c2nc3ccccc3s2)C=C1C	.	+	.	.	.	.
O=C(CSc1ccccc1)N1CCN(S(=O)(=O)c2ccccc2F)CC1	.	+	.	.	.	.
CCOC(=O)c1nc2cc3n(c(CC(C)C)c-2c1C)CC(C)=C3C	.	+	.	.	.	.
O=c1nc2ccccc2c2n1CC(CN1CCN(c3ccc(F)cc3)CC1)N2 (configuration not stated)	?	.	.	31[may fluoresce violet]	?	.
Cc1c(Br)cc(C(=O)O)c(C)c1C	.	.	166	.	.	.
COc1ccc2sc(NC(C)=O)nc2c1	.	.	.	.	.	.
O=c1[nH]c2cc3ccccc3cc2nc1-c1nnnn1C1CCCC1	/	+	/	/	/	/
COc1cccc(C(=O)NN2CC(O)=C(c3nc(C)cs3)C2=N)c1	?	.	.	43[may fluoresce violet]	?	189[may fluoresce violet]
CCOC(=O)C1Nc2ccc(C(F)(F)F)cc2C2c3ccccc3CC12 (configuration not stated)	.	.	.	.	.	.
Cc1ccc(N2CCN(c3ccc(C)cc3)C(CC(=O)O)C2=O)cc1 (configuration not stated)	/	+	.	.	.	.
COC(=O)C1=CN(Cc2ccc(OC)cc2)C=C(C(=O)OC)C1c1ccsc1	?	.	.	.	.	256.6[may fluoresce violet]
O=C(/C=C/c1ccccc1)C1=C(O)C(=O)N(CCO)C1c1cccc([N+](=O)[O-])c1 (configuration not stated)	.	.	.	.	.	639
CCC1(c2ccc(F)cc2)NC(=O)N(CC(=O)Nc2ccc(C)c(S(=O)(=O)N3CCOCC3)c2)C1=O (configuration not stated)	.	.	.	.	.	.
Cc1sc2ncnc(N3CCN(CCOc4ccc(Cl)cc4)CC3)c2c1C	.	+	.	.	.	.
N#C/C(=C\c1ccc(-c2ccc(C(=O)O)cc2)o1)c1nc2ccccc2[nH]1	/	+	/	/	/	/
CCCCC(CC)CNC(=O)C(=O)c1ccccc1NC(C)=O (configuration not stated)	?	.	.	40.8[may fluoresce violet]	.	190.7[may fluoresce violet]
C=CCn1nc2ccccc2c1OCCO	.	.	.	.	.	.
N#CC(C#N)=C1C=C2C=C(N3CCCCCC3)CCC2CC1 (configuration not stated)	/	.	/	/	/	/
Cc1ccc(N/C(N)=N/c2nc(C)cc(C)n2)cc1	.	.	.	.	.	.
O=[N+]([O-])c1ccc2c(c1)nc(CO)n2Cc1ccccc1	.	.	.	.	.	.
Cc1ccc(S(=O)(=O)Nc2ccc3c4c(cccc24)CC3)c(C)c1	.	+	.	.	.	.
O=C(N/N=C\c1c(O)ccc2ccccc12)c1ccc(S(=O)(=O)N2CCCCC2)cc1	.	+	.	.	.	.
SMILES	CIT2 TOR yeast	Myeloid diff MLP	LAP4-GFP MLPCN	RPL19A-GFP yeast	AGP1-GFP MLPCN	MEP2 TOR yeast
COCCNC(=O)c1ccccc1NC(=O)c1ccc(OC)c(OC)c1	.	+	.	.	.	.
O=C(O/N=C(\c1ccccc1)c1ccncc1)c1ccccc1Cl	.	.	152	.	.	.
COc1cc(OC)nc(Oc2cc(/C=N/O)ccc2OC)n1	.	.	.	.	.	.
CCc1c(-c2ccccc2)ncn1Cc1cccc(-c2ccccc2)c1	/	.	/	/	/	/
CC(=O)c1c(C)[nH]c(C(=O)OCc2nnc(-c3ccc([N+](=O)[O-])cc3)o2)c1C	.	.	.	.	.	.
Cc1noc2ncnc(N3CCCC3)c12	.	.	.	.	.	.
N#Cc1ccccc1OCC(=O)Nc1nc(-c2ccccn2)cs1	/	.	/	/	/	/
Cc1noc(C)c1COc1cccc(C(=O)OC(C)C#N)c1 (configuration not stated)	?	.	.	20.4[may fluoresce violet]	.	306.5[may fluoresce violet]
O=C(Oc1c(CN2CCOCC2)cc(Cl)c2cccnc12)c1cccs1	.	.	.	.	.	.
CCOc1ccccc1-c1nnc(SCC(=O)Nc2ccccc2)o1	.	.	.	.	.	.
CCOc1ccc(-c2nnc(-c3ccccc3)n2-c2ccccc2)cc1	.	.	.	.	.	.
Cc1ccc(S(=O)(=O)N(CC(=O)NCc2ccncc2)Cc2ccccc2F)cc1	.	.	.	.	.	482.9
CCOC(=O)c1cc2c(=O)n3ccccc3nc2n(CCOC)c1=NC(=O)C(C)(C)C	.	.	.	.	.	331
CC(=O)Nc1cccc(C(=O)OCC(=O)Nc2c(C)nn(-c3ccccc3)c2C)c1	.	.	.	.	.	.
O=C(N/C(=C/c1ccc(Cl)cc1)c1nc2ccccc2[nH]1)c1ccco1	.	.	.	.	.	.
CC[n+]1c(/C=C/Nc2ccccc2)sc2ccccc21	/	.	.	.	.	.
COc1ccccc1OCCCCCc1c(C)n[nH]c1C	.	.	.	.	.	.
OC(CNCc1ccccc1)(c1ccccc1)c1ccccc1	?	.	.	.	.	211[may fluoresce violet]
COc1ccc2[nH]cc(C(=O)CN3CCCCC3)c2c1	.	.	.	.	.	.
CNc1ccc(/C=C\CCCO)cn1	/	.	/	/	/	/
COc1ccc(C(=O)C2CCCN(Cc3ccc4nonc4c3)C2)cc1F (configuration not stated)	.	.	.	.	.	.
COc1ccc(C(=O)NCC(C)C)c(OC)c1	.	.	.	.	.	.
O=C(NCCS(=O)(=O)N1CCN(c2ccc(F)cc2)CC1)c1ccc(Br)o1	.	.	.	.	.	.
CCC(=O)Nc1cc2c(cc1C(=O)CC)OCCO2	?	/	.	42[may fluoresce violet]	?	200[may fluoresce violet]
CCOC(=O)c1sc2cc([N+](=O)[O-])cc(SCC(C)C)c2c1N	.	+	.	.	.	.
CC(C)Cn1c(N)c(C(=O)NCC2CCCO2)c2nc3ccccc3nc21 (configuration not stated)	.	+	.	.	.	.
